Gal4-VP16 FLuc: VP16 counterscreen qHTS for inhibitors of ROR gamma transcriptional activity. Potency, µM (titrated, usually from 53.6 µM), inactives show at the highest dose activity, negative = inhibition, actives largely listed as inhibitors. 310,000 compounds, 3.5% hits. AID 2546, 2010. Drosophila S2 Gal4-VP16 UAS-luciferase, luminescence, 20 h;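 note: Gal4-VP16 expression switched on by copper sulfate through the metallothionein promoter; potency is the fitted concentration of half-maximal effect; nearly all actives have a fitted effect of over 50% in size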
DT40 TDP1 no CPT: qHTS for Inhibitors of human tyrosyl-DNA phosphodiesterase 1 (TDP1): qHTS in cells in absence of CPT | DT40 Tdp1-/- hTDP1 cells, no CPT, ATP luminescence, 48 h | Potency, µM (titrated, usually from 46.2 µM), for inactives: at the top dose activity change, negative = growth inhibition, hits mostly inhibitors | 420,000 compounds, 15% hits | AID 686978, 2013; note: potency is the fitted concentration of half-maximal effect; nearly all actives have a fitted effect of over 55% in size
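Growth kinetics read by CellTiter-Glo luminescence after ≥48 hr at 37 °C. Cells: DT40 Tdp1-/- stably carrying human TDP1, 400 per well, compound exposure in the absence of CPT (DMSO vehicle).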
DT40 TDP1 CPT: qHTS for Inhibitors of human tyrosyl-DNA phosphodiesterase 1 (TDP1): qHTS in cells in presence of CPT; AID 686979, 2013; Potency, µM (doses to about 46.2 µM), for the others: at the highest dose activity change, negative = growth inhibition, most hits filed as inhibitors; chicken DT40 Tdp1-/-;hTDP1 cells + 20 nM CPT, ATP luminescence, 48 h; 420,000 compounds, 12% hits; note: potency is the fitted concentration of half-maximal effect; nearly all actives have a fitted effect of over 55% in size
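Chicken DT40 Tdp1-/- cells complemented with human TDP1, 400 cells/well, exposed to compounds plus 20 nM camptothecin for at least 48 h at 37 C; viability read as ATP content by CellTiter-Glo luminescence.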
IL-1B inflam inh: qHTS for Inhibitors of Inflammasome Signaling: IL-1-beta AlphaLISA Primary Screen; activity change, % at 57.5 µM; THP-1 LPS/ATP IL-1B secretion, AlphaLISA, 16 h; active compounds read low; 360,000 compounds, 4.7% hits; in the data active = activity change below about -50%; inconclusive = mostly about -30% to -49%
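Secreted IL-1B measured by AlphaLISA bead assay after 16 h compound exposure of THP-1 cells; compounds (final up to 57.5 uM) added 1 h before LPS (250 ng/mL) and ATP (1.25 mM) stimulation; lower signal means less secretion.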
RORgamma inh: qHTS for inhibitors of ROR gamma transcriptional activity; Potency, µM (series often up to 53.6 µM), inactives show at the highest dose activity change, negative = inhibition, usual class: inhibitors; Nuclear receptor ROR-gamma (Mus musculus), P51450; 310,000 compounds, 5.4% hits; AID 2551, 2010; Drosophila S2 Gal4-RORgamma UAS-luciferase reporter, 20 h; note: potency is the fitted concentration of half-maximal effect; nearly all actives have a fitted effect of over 60% in size
Target sequence (P51450 whole entry, looked up, the tested form may be a part): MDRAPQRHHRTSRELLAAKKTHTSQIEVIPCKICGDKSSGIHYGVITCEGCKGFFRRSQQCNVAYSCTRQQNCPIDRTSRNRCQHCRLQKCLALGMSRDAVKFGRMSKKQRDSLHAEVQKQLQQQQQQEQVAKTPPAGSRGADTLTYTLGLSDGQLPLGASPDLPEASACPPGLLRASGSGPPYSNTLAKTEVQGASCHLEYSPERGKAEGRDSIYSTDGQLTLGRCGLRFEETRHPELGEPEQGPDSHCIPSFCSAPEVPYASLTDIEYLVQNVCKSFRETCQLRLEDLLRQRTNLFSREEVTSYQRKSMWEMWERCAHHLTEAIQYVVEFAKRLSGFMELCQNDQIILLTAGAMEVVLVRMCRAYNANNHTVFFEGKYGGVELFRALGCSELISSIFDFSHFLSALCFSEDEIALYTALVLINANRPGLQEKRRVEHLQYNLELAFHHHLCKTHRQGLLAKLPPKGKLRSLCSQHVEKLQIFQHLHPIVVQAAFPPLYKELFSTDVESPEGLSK
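Drosophila S2 cells stably expressing Gal4-DBD/mouse RORγ fusion under metallothionein promoter plus UAS-luciferase; compound 1 h, then 700 uM CuSO4 induction for 20 h at ambient temperature; inhibition read as reduced luminescence.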
LDHA inh: qHTS assay for inhibitors of human lactate dehydrogenase; activity change, % (values are at about 110 or 230 µM); L-lactate dehydrogenase A chain (Homo sapiens), P00338; purified LDHA, NADH/diaphorase-resazurin fluorescence; active compounds read low; AID 1347041, 2019; 480,000 compounds, 0.15% hits; in the data active = activity change below about -30%; inconclusive = mostly about -25% to -30%;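 note: plate controls were DMSO wells for no effect and wells without enzyme for full effect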
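Enzyme activity of human lactate dehydrogenase 5 (2 nM; 0.06 mM NADH, 0.2 mM pyruvate, 5 min, RT) is measured via a resazurin/diaphorase fluorescence readout of residual NADH.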
An asterisk follows results filed as active; ? = inconclusive; . = no result given; ! = a repeat was not active; [ ] = remark or other dose. In the library only some 18% were active in any assay of this set; here they are far more common. Unless noted, calls come from the whole dose curve; as a rule, active = well fitted curve in the direction sought with a large enough effect; inconclusive = small, poorly fitted or top-dose-only effect, or another doubt; inactive = no such curve, though single readings can be large; an effect the other way counts as inactive or inconclusive. Unless noted, % is set by controls: 0 for no effect and ±100 for the full control effect.

SMILES | Gal4-VP16 FLuc | DT40 TDP1 no CPT | DT40 TDP1 CPT | IL-1B inflam inh | RORgamma inh | LDHA inh
Cc1ccc(CN2CCN(Cc3cccc(-n4cccn4)c3)CC2CCO)cc1 (stereo not drawn) | -2% | ? | 12µM* | -1 | ? | -5
O=C(CCCCCCCC(=O)N1CCCCCC1)N1CCCCCC1 | . | ? | 23µM* | 0 | . | -7
COc1cccc(-c2sc3ccccc3c2-c2ccc(OCCN(C)C)cc2)c1 | . | 18µM* | ? | ? | . | 1
Cc1ccc(NC(=O)c2sc3nc4c(c(-c5ccco5)c3c2N)CCC4)cc1 | -11% | ? | ? | 8 | ? | 0
CC(C)c1ccc(NC(=O)C(NS(=O)(=O)c2ccc3c(c2)CCC(=O)N3)c2ccccc2)cc1 (stereo not drawn) | . | ? | 21µM* | . | . | 0
Brc1ccc(C2=NOC(c3cccs3)C2)cc1 (stereo not drawn) | . | . | . | . | . | -16
FC(F)(F)c1cnc(COc2cc(Cl)cc(Cl)c2)c(Cl)c1 | 1% | -29% | -20% | -74* | 1% | -3
N=c1oc2cc(O)ccc2cc1C(=O)Nc1ccc(F)cc1 | 7.1µM* | ? | ? | -56* | 11µM* | -1
CN(CC(=O)Nc1cccc(F)c1)C(=O)c1cccc(S(=O)(=O)N2CCN(Cc3ccccc3)CC2)c1 | . | 8.2µM* | 8.2µM* | 9 | . | -2
CC(C)=CC(=O)NC(C)c1cc(C)sc1C (stereo not drawn) | . | . | . | . | . | 1
Cc1ccc(NC(=O)c2nn(C)c3c2CS(=O)(=O)c2ccccc2-3)c(Cl)c1 | . | -29% | 4% | . | . | -14
O=C(Cc1c(F)cccc1Cl)OCC(=O)C12CC3CC(CC(C3)C1)C2 | . | . | . | . | . | 8
O=C(NCc1ccco1)Nc1ccc2nsnc2c1 | . | 15µM* | 18µM* | -75* | -14%[0.365 µM] | 18
COc1ccc(C(CC(=O)c2ccc(C)cc2)C(C#N)C#N)cc1OC (stereo not drawn) | ? | 5.2µM* | 4.1µM* | -100* | ? | 7
COc1ccc(-c2csc(NC(=O)CSc3ncn[nH]3)n2)cc1OC | ? | ? | ? | 18 | -31% | -4
CCCn1cc(S(=O)(=O)c2ccccc2)c(=O)c2cc(OC)c(OC)cc21 | -12% | 17% | -5% | ? | -3% | -4
CCNc1ccc(S(=O)(=O)N(CC)CC)cc1NCC(=O)Nc1ccccc1Cl | . | . | . | . | . | -16
O=C(Nc1ccc2ccccc2c1)c1onc2c1CCCC2 | ? | ? | 1% | -4 | 14µM* | 1
COc1ccc(CNC(=O)C(c2ccco2)N(C(=O)c2csnn2)c2cccc(C)c2C)cc1 (stereo not drawn) | 5% | 23µM* | ? | -9 | -2% | 0
CNC(=O)c1cc(Nc2nnc(-c3ccc(O)cc3)c3ccccc23)ccc1OC | -21% | ? | 16µM*! | -59* | -37% | 2
Cc1ccccc1CNC(=O)CC(C)C | . | . | . | . | . | 4
Cc1noc(C(C)C)c1C(=O)NCc1ccc(OC(C)C)nc1 | . | . | . | . | . | 5
NNc1nc(C(F)(F)F)nc2ccccc12 | ? | -6% | 3% | 30 | ? | -5
CCc1nc(CN(CC)Cc2cccs2)cs1 | . | . | . | . | . | 1
CCOC(=O)c1cccc(NC(=O)CSc2ncc3c(n2)-c2ccc(Cl)cc2N(Cc2ccccc2)S3(=O)=O)c1 | . | 1.5µM* | ? | . | . | 0
SMILES | Gal4-VP16 FLuc | DT40 TDP1 no CPT | DT40 TDP1 CPT | IL-1B inflam inh | RORgamma inh | LDHA inh
CCC(C)c1ccc(NC(=S)N2CCN(c3ccccn3)CC2)cc1 (stereo not drawn) | 13µM* | -28% | -5% | 1 | ? | -1
COc1ccc(C(=O)NC(=S)NCc2cccnc2)cc1Cl | ? | ? | -22% | -12 | 11µM* | -3
Cc1ccc(-c2nn(-c3ccccc3)cc2C=C2C(=O)CC(C)(C)CC2=O)cc1 | -7% | ? | 15µM* | -30 | 10% | -5
Cc1cccc(N2CCN(C(=S)Nc3ccc4nc(N5CCN(C)CC5)cc(C)c4c3)CC2)c1C | 4.5µM* | 1µM* | 1.3µM* | 4 | 4.5µM* | -1
S=C(NCCc1ccccn1)NC1CCCCC1 | -90% | 2% | -27% | -22 | 13µM* | -2
CCN1C(=O)c2ccccc2Sc2ccc(C(=O)NCCC(C)C)cc21 | 5% | -24% | 2% | -12 | 19% | -7
CCN(CC)C1=NS(=O)(=O)c2cc([N+](=O)[O-])ccc21 | -2% | 23µM* | 18µM* | 5 | ? | 3
O=c1[nH]c2ccccc2nc1/C=C/c1ccc(O)cc1 | ? | 15µM* | ? | -76* | -45% | 0
CC(C)OCCCNC(=S)NCCc1ccccc1 | . | . | . | . | . | 0
O=C(Nc1ccc(F)c(Cl)c1)N1CCC2(CC1)Oc1ccccc1C(=O)N2Cc1ccccc1F | . | 12µM* | ? | . | . | -6
Cc1ccccc1NC(=O)CCc1c(C)nn(-c2ccc(N3CCCC3)nn2)c1C | . | . | . | . | . | -2
CCC(=O)Nc1cccc(NC(=O)c2cccc([N+](=O)[O-])c2C)c1 | ? | 23µM* | ? | 3 | 34% | -6
COc1ccc(C(=O)C(C)OC(=O)Cc2ccc(OC)c(F)c2)cc1 (stereo not drawn) | . | . | . | . | . | 0
CC(C)NC(=O)C1CCCN(S(=O)(=O)c2cccc3nonc23)C1 (stereo not drawn) | -2% | -2% | -7% | 7 | -3% | -2
COc1cccc(-c2nc(=S)c3c(n2Cc2ccco2)CCCC3)c1 | -14% | ? | 16µM* | 0 | ? | 5
COc1ccc(NC(=O)CSc2nnc(-c3ccncc3)n2-n2cccc2)cc1 | . | . | . | . | . | 7
Cc1oc(-c2cccc(Cl)c2)nc1CN1CCC(C(=O)NCc2ccco2)CC1 | 3% | ? | -27% | -20 | 19% | 0

Source: PubChem BioAssay (National Center for Advancing Translational Sciences (NCATS))
